We go through 40 compounds from PubChem BioAssay (NCATS).

Results filed as inconclusive are left out. A call without a number means that no potency is given here. Active and inactive are the calls of the source. The call rests on the fitted dose curve; in most records, active means well fitted inhibition curve with a large enough effect in the signal ratio, with a control signal flat (not every such curve was filed as active); inconclusive means small, poorly fitted or top-dose-only effect, or effect the other way, or a change in a side signal; inactive means no such curve, though single readings can be large or run the other way; the % refers to the signal ratio.

Sequence of Peroxisome proliferator-activated receptor delta (Homo sapiens) (Q03181 whole entry, looked up): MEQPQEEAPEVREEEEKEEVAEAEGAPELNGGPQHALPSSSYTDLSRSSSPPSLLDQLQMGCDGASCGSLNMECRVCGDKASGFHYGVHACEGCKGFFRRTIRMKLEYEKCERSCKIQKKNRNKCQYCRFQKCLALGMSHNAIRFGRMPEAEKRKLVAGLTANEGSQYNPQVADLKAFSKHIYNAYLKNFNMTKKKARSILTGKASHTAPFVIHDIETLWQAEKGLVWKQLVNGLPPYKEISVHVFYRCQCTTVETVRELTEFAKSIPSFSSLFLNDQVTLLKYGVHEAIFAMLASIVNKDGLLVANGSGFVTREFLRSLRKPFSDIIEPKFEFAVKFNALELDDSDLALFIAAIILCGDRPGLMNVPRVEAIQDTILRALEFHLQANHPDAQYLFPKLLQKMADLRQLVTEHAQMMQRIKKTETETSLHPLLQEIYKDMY

The target of the test is Peroxisome proliferator-activated receptor delta (Homo sapiens) (UniProt Q03181). Description: qHTS assay for small molecule antagonists of peroxisome proliferator-activated receptor delta signaling (AID 588535). To be noted: HEK293T PPARd-UAS-bla, beta-lactamase FRET ratio, 18 h; series mostly up to 76.7 µM. The text has this:
NIH Chemical Genomics Center [NCGC] U.S. Environmental Protection Agency [EPA] National Institutes of Environmental Health Sciences [NIEHS] National Toxicology Program [NTP] NCGC Assay Overview The Peroxisome proliferator-activated receptors (PPARs) are lipid-activated transcription factors of the nuclear receptor superfamily with three distinct subtypes namely PPAR alpha, PPAR delta (also called PPAR beta) and PPAR gamma. All these subtypes heterodimerizes with Retinoid X receptor (RXR) and have different physiological functions. […] This role of PPAR delta implicates the potential use of its ligands in the treatment of metabolic disorders.
NCGC Assay Protocol Summary Using a beta-lactamase reporter-gene under control Peroxisome Proliferator-Activated Receptor delta (PPAR-delta) response element, a cell-based assay [GeneBLAzer (PPAR-delta-UAS-bla assay developed by Invitrogen] was used to measure PPAR-delta ligands signaling. GeneBLAzer PPAR-delta-UAS-bla HEK293T cells were used with assay medium containing 2% charcoal/dextran FBS. The assay was performed in clear bottom black Greiner 1536-well plates. Library compounds were measured for their ability to inhibit the reporter gene activity. Compounds were screened in a titration series in 1536-well format. The fluorescence intensity (405 nm excitation, 460/530 nm emission) was measured using an EnVision plate reader. […] Concentration-response titration points for each compound were fitted to the Hill equation yielding concentrations of half-maximal inhibition (IC50) and maximal response (efficacy) values. qHTS protocol for PPAR-delta beta-lactamase assay in antagonist mode [Step] [Parameter] [Value] [Description] 1. Reagent; 5 uL; 4000 cells/well 2. Incubation; 37 C for 5 hrs 3. Compounds; 23 nL; 0.59 nM to 92 uM 4. […] Incubation; 37 C for 18 hrs 7. Detection reagent; 1 uL of CCF4-dye 8. Incubation; RT for 2 hrs 9. Detection; Fluorescence; Envision plate reader
A general note: Quantitative high-throughput screening tests each substance at several concentrations.
Take `S=C=Nc1cccc2ccccc12`: the Potency entry is “inactive”. To `O=C(Cl)C(Cl)(Cl)Cl` belongs “inactive”; to `COP(=S)(OC)Oc1ccc([N+](=O)[O-])cc1`, “inactive”. On to `CNC(=O)N(C)c1nnc(C(C)(C)C)s1`, for which the Potency result was “inactive”. As for `Brc1ccccc1`, the Potency entry was “inactive”.

As to `C=CCc1ccc(OC)cc1`, the Potency result is “inactive”.

For the compound `Cc1ccc([N+](=O)[O-])cc1C`, the Potency result was “inactive”. As to `O=[N+]([O-])c1cccc2ccccc12`, the Potency entry is “inactive”. With `C=CC(=C)C`, the Potency entry is “inactive”. As for `Cc1cccc([N+](=O)[O-])c1`, the Potency entry was “inactive”.

Consider `COC1=CC(=O)O[C@@H](/C=C/c2ccc3c(c2)OCO3)C1`, for which the Potency result is “inactive”. To `COc1nc(NC(C)C)nc(NC(C)C)n1` belongs “inactive”. In the case of `CCOP(=S)(OCC)SCSC(C)(C)C`, the Potency entry is “inactive”. Regarding `CC(Cl)Cl`, the Potency result is “inactive”.

On to `OCC(Br)CBr` (stereo not given), for which the Potency entry was “inactive”. In the case of `C=CCOC(=O)c1ccccc1N`, the Potency result is “inactive”. On to `CC(C)(c1ccccc1)c1ccc(O)cc1`, for which the Potency entry was “inactive”.

On to `C=CC1CC=CCC1` (stereo not given), for which the Potency result is “inactive”. Take `O=NN(c1ccccc1)c1ccccc1`: the Potency result is “inactive”. Turning to `Nc1ccccc1Cl`, the Potency entry was “inactive”. Turning to `C1CCC2CCCCC2C1` (stereo not given), the Potency result was “inactive”. As for `CC(C)(C)C(=O)C(Oc1ccc(Cl)cc1)n1cncn1` (stereo not given), the entry is “inactive”; as for `CCCCSP(=O)(SCCCC)SCCCC`, “inactive”; as for `Clc1ccc2ccccc2c1`, “inactive”. Regarding `COC(=O)NC(=S)Nc1ccccc1NC(=S)NC(=O)OC`, the Potency result was “inactive”.

For `Clc1cc(Cl)c(-c2cc(Cl)c(Cl)cc2Cl)cc1Cl`, the Potency entry is “inactive”. For `Clc1nc(Cl)nc(Cl)n1`, the Potency entry was “inactive”. Turning to `CC(C)Nc1nc(Cl)nc(NC(C)C)n1`, the Potency result is “inactive”. As for `ClCBr`, the entry is “inactive”. Regarding `CC(C)(C)OOC(C)(C)C`, the Potency result is “inactive”. Consider `C=CC(N)=O`, for which the Potency result was “inactive”.

Turning to `CCOP(=S)(OCC)Oc1ccc([N+](=O)[O-])cc1`, the Potency entry is “inactive”.

Turning to `CNC(=O)Oc1ccccc1OC(C)C`, the Potency entry is “inactive”. To `C[N+](C)(C)Cc1ccccc1` belongs “inactive”. For the compound `CNC(=O)CSP(=S)(OC)OC`, the Potency entry is “inactive”. For the compound `CCS(=O)CCSP(=O)(OC)OC` (stereo not given), the Potency result was “inactive”. With `ClC(Cl)=C(Cl)C(Cl)=C(Cl)Cl`, the Potency entry was “inactive”.

For `Cc1ccccc1N`, the Potency result was “inactive”. As to `ClC1=C(Cl)C2(Cl)C3C(Cl)C=CC3C1(Cl)C2(Cl)Cl` (stereo not given), the Potency result was “inactive”. In the case of `C=CC(=O)OCC`, the Potency entry was “inactive”.
